Source: PubChem
In the library only some 2.9% were active in any assay of this set; here they are far more common.
TRPML1 blocker – human mucolipin-1 channel inhibition | Q9GZU1 | TRPML1-inducible cells, Ca2+ dye fluorescence, FDSS; active compounds read low; inhibition of EC80 agonist-evoked calcium signal | activity change, negative = inhibition, % (no concentration beside the values) | 390,000 compounds, 0.02% hits | AID 624415; in the data active means activity change below about -50%;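 further: stimulus is agonist 54-4 at its EC80 concentration; on the % scale 0 is the no-effect control and ±100 the full control effect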
Target sequence (Q9GZU1 whole entry, looked up): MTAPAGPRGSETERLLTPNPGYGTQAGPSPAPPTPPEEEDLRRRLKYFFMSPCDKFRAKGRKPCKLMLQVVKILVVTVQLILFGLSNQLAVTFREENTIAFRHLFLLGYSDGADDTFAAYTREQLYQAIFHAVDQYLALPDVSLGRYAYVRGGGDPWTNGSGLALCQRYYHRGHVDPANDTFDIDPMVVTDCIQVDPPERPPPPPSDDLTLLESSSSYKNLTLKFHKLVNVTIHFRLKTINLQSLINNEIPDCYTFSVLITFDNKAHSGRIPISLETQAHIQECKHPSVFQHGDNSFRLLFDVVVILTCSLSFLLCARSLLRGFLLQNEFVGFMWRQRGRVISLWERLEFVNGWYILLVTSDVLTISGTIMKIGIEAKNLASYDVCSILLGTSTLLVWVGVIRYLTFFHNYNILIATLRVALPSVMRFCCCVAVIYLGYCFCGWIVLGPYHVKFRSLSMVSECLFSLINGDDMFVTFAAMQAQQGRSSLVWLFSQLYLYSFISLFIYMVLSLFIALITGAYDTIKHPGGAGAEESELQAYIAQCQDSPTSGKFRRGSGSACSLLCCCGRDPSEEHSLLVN
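TRPML1-DL cells, Tet-induced overnight (~16 h, 37 °C) at 1,500 cells/well, were loaded with Ca8 no-wash dye plus quencher for 45-90 min at room temperature. Compounds were pinned during FDSS kinetic reading; agonist 54-4 at EC80 (4 uM final) then added.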
DRD3 antagonist – D3 dopamine receptor (human) antagonism | P35462 | D3R cells, DiscoveRx beta-arrestin luminescence, antagonist mode; active compounds read low | max response, negative = inhibition, % | 360,000 compounds, 2.5% hits | AID 652054; in the data active means max response below about -50%; further: on the % scale 0 is the no-effect control and ±100 the full control effect
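Cells expressing the human receptor were seeded at 1500 cells/well, incubated overnight at 37 degrees C in 5% CO2, then exposed to library compounds with dopamine controls for 90 minutes at 37 degrees C before luminescent detection.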
TRPML1 agonist – human mucolipin-1 channel agonism | Q9GZU1 | TRPML1-expressing cells, Ca2+ dye fluorescence, FDSS | activation, % (no concentration beside the values) | 410,000 compounds, 0.12% hits; in the data active means activation above about 50%; further: 0% is about no effect
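Agonist activity was taken from a 110 s kinetic Ca2+ dye read on the FDSS after pinning compounds onto TRPML1-DL cells. The cells were seeded at 1,500/well with Tet inducer, incubated about 16 h, then dye-loaded at room temperature.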
D3 ag – agonists of human D3 dopamine receptor | P35462 | 410,000 compounds, 0.58% hits | max activation, % | AID 652048 | D3R DiscoveRx beta-arrestin cells, luminescence, 90 min; in the data active means max activation above about 30%; further: 0% is about no effect
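Cells at 1500/well, incubated overnight, then treated with pinned compounds (dopamine as control) for 90 min at 37 degrees C. DiscoveRx reagent added for 30 - 60 minutes at room temperature; luminescence read.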
The depositor's hits bear a star.

`ClCCN(CCCl)c1ccc(/C=C/c2sc3ccccc3[n+]2CCCCI)cc1` gave TRPML1 agonist 20.
Screening CC(Cc1ccccc1Sc1ccccc1)N(C)C (stereo not given) returned TRPML1 blocker 19, DRD3 antagonist -64*, TRPML1 agonist 1 and D3 ag -17.
CC12CC1(C)C(=O)N(c1cc(Cl)cc(Cl)c1)C2=O (stereo not given) was read as TRPML1 blocker -2, DRD3 antagonist -56*, TRPML1 agonist 8 and D3 ag 1.
Screening CN(C)CCc1c[nH]c2cccc(OP(=O)(O)O)c12 returned D3 ag 7.
For CCOC(=O)C1(CCc2ccccc2)CCN(Cc2cccc3cnccc23)CC1 the results were TRPML1 blocker 25, DRD3 antagonist -2, TRPML1 agonist 0 and D3 ag -13.
O=C1NCN(c2ccccc2)C12CCN(CC1COc3ccccc3O1)CC2 (stereo not given) was read as D3 ag -24.
For CN1[C@H]2CC[C@@H]1[C@@H](C(=O)O)[C@@H](OC(=O)c1ccccc1)C2 the results were D3 ag -11.
C=C1C(=O)OC2C1CCC(C)C1(O)C=CC(=O)C21C (stereo not given) was read as DRD3 antagonist 22 and D3 ag 4.
`CS(=O)(=O)c1ccc(C(=O)C2C(=O)CCCC2=O)c([N+](=O)[O-])c1` gave D3 ag -9.
For C/C=C(\CC)C(=O)NC(N)=O the results were D3 ag 1.
`CC(=O)OCC(=O)[C@H]1CC[C@H]2[C@@H]3CC[C@H]4C[C@H](O)CC[C@]4(C)[C@H]3C(=O)C[C@]12C` gave TRPML1 blocker -7, DRD3 antagonist -85*, TRPML1 agonist 0 and D3 ag -31.
`COc1ccc(CCNC(C)CCc2ccc(OC)cc2)cc1` (stereo not given) gave TRPML1 blocker 10, DRD3 antagonist -52*, TRPML1 agonist 1 and D3 ag -30.
Screening ClCCN(CCCl)c1ccc(C=Nc2ccncc2)cc1 returned TRPML1 agonist 4.
Screening C=C1C(=O)O[C@H]2C[C@@H](C)[C@@H]3C=CC(=O)[C@@]3(C)C[C@H]12 returned TRPML1 blocker -11, DRD3 antagonist -66*, TRPML1 agonist 0 and D3 ag -3.
`COC(=O)C1=C(c2cc3ccccc3s2)C[C@@H]2CC[C@H]1N2C(=O)NCc1ccc(F)cc1` gave TRPML1 blocker 4, DRD3 antagonist -56*, TRPML1 agonist 3 and D3 ag -36.
For CC(C)C[C@H]1C(=O)N2CCC[C@H]2[C@]2(O)O[C@](NC(=O)[C@@H]3C[C@@H]4c5cccc6[nH]cc(c56)C[C@H]4N(C)C3)(C(C)C)C(=O)N12 the results were D3 ag 17.
